Screening results as filed in PubChem BioAssay.
Compounds with a hit are over-represented: about 2.3% of the library has one in this group of screens.
Hsp90 Hop PPI: changes Hsp90-Hop TPR2A binding signal, up or down. Potency, µM (series often up to 57 µM), for the others: at the highest dose activity change, negative = inhibition. actives 0.44% (n = 71,000). AlphaScreen TPR2A-His6 binding biotin-Hsp90 C-terminal peptide; active = well fitted curve in either direction with a large enough effect; inconclusive = small, poorly fitted or top-dose-only effect, or another doubt; note: potency is the fitted concentration of half-maximal effect; % is set by controls: 0 for no effect and ±100 for the full control effect
BRCT inh red: BRCT-phosphoprotein interaction inhibition (red fluorophore) | P38398 | Potency, µM (series often up to 76.9 µM), inactives show at the highest dose activity change, negative = inhibition, most hits filed as inhibitors | BRCT-phosphopeptide binding, red fluorescence polarization | AID 892 | actives 0.03% (n = 75,000); note: % is set by controls: 0 for no effect and ±100 for the full control effect
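Rhodamine-labelled pBACH1 10-mer (100 nM) bound to BRCT domain (100 nM) at pH 7.3; compounds incubated 12 min room temperature, polarization read. Free peptide defines full inhibition; unlabelled decapeptide titrated as control.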
Pol III holo inh: inhibitors of bacterial DNA polymerase III holoenzyme. reconstituted DNA polymerase III holoenzyme replication, biochemical. Potency, µM (top dose mostly 57.1 µM), inactives show top-dose activity change, negative = inhibition. actives 0.25% (n = 71,000); note: potency is the fitted concentration of half-maximal effect; % is set by controls: 0 for no effect and ±100 for the full control effect
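Reconstituted *E. coli* holoenzyme (0.35 nM Pol III, 1 nM beta, 154 nM SSB, 2 nM primase) was preincubated with compound for 15 min at RT. Synthesis on 1.4 nM ssM13Gori ran 35 min, then was stopped with PicoGreen/EDTA and read as dsDNA fluorescence.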
BRCT inh green: inhibitors of human BRCA1 BRCT-phosphoprotein interaction (green fluorophore); P38398; BRCA1 BRCT-phosphopeptide binding, green fluorescence polarization; Potency, µM (top dose mostly 76.9 µM), for inactives: at the highest dose activity change, negative = inhibition, actives largely listed as inhibitors; actives 0.05% (n = 75,000); AID 875;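 note: potency is the fitted concentration of half-maximal effect; plate controls were peptide without protein for full effect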
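Fluorescence polarization: His-tagged BRCT (~35 kDa BRCA1 C-terminus, 250 nM) bound to 100 nM fluorescein-labeled phosphorylated 10-aa BACH1 peptide, pH 7.3 phosphate buffer with DTT and Tween 20. Compounds incubated 12 min at room temperature; inhibition read as lowered polarization.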
Tau filament bind: tau filament binding | P10636 | recombinant tau filaments, thioflavin S fluorescence, 15 h; filaments grown with octadecylsulfate alongside compound | Potency, µM (titrated, usually from 57.1 µM), for inactives: at the highest dose activity change, negative = inhibition | actives 2% (n = 71,000);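 note: potency is the fitted concentration of half-maximal effect; % is set by controls: 0 for no effect and ±100 for the full control effect; actives lower thioflavin S fluorescence by blocking filaments or displacing dye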
Target sequence (P10636 whole entry, looked up): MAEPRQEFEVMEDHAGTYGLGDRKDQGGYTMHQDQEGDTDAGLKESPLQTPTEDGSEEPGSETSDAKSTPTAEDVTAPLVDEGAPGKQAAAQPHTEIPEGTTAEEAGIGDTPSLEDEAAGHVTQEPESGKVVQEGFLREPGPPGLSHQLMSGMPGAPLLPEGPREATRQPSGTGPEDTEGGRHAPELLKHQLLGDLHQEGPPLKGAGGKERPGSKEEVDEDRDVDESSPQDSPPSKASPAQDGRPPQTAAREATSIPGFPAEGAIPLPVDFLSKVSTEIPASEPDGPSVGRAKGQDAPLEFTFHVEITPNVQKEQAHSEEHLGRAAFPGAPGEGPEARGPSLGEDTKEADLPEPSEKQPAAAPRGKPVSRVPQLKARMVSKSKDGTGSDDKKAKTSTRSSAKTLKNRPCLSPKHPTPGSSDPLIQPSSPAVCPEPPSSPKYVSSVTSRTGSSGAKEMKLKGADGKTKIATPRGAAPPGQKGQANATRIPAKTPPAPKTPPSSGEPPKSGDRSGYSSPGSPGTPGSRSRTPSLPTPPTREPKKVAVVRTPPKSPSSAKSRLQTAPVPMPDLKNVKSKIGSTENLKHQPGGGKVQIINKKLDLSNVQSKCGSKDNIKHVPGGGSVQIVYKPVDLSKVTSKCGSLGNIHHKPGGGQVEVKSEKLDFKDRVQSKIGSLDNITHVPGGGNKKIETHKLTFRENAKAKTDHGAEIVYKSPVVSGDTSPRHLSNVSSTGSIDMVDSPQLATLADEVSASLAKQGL
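Tau 2 uM in ThS buffer dispensed; compound added; 60 uM ODS added (finals 1 uM tau, 30 uM ODS); 15 h 37 C; fluor ex450/em510.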
TsaE inh: YjeE (TsaE) inhibition, E. coli; purified YjeE enzyme, qHTS inhibition assay; Potency, µM; actives 0.05% (n = 71,000)
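Purified YjeE (10 uM) with BODIPY Texas Red-labeled ADP probe (2 uM); compounds pin-transferred, 15 min at room temperature. Binding inhibition read as decreased fluorescence polarization; ADP titration as control.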
* = called active by the depositor; i = inactive; ? = inconclusive; . = no result given; [ ] = remark or other dose. Unless noted, calls come from the whole dose curve; as a rule, active = well fitted curve in the direction sought with a large enough effect; inconclusive = small, poorly fitted or top-dose-only effect, or another doubt; inactive = no such curve, though single readings can be large; an effect the other way counts as inactive or inconclusive.

SMILES	Hsp90 Hop PPI	BRCT inh red	Pol III holo inh	BRCT inh green	Tau filament bind	TsaE inh
Nc1cc(N)c(OCC(F)(F)F)cc1OCC(F)(F)F	-23.1%	-4.7%	-11.5%	-2.3%	15.8µM*	i
COc1ccccc1NC(=O)c1sc2nc(-c3ccco3)ccc2c1N	-6.1%	0.9%	-0.4%	-0.9%	7.3%	i
Nc1nc(=O)n(C2OC(CO)C(O)C2O)cc1Cl (stereo not drawn)	.	1.1%	.	-1.5%	.	.
COc1ccc(Cc2nnc3n2N=C(c2cc4ccccc4o2)CS3)cc1OC	-2.9%	0.6%	-1.6%	2.2%	31.6µM*	i
CN1CC[C@H](CN2c3ccccc3Sc3ccccc32)C1	-1.0%[11 µM]	-0.1%[15.4 µM]	-3.2%[11.4 µM]	-1.0%[15.4 µM]	3.98µM*	i
Cc1cccc(-n2cnc3c(c2=O)c2nc4ccccc4nc2n3Cc2ccco2)c1	-5.8%	-1.2%	-4.1%	-0.8%	12.6µM*	i
CO[C@@H]1COC(=O)C/C=C\[C@H](C)[C@H](OC)COC(=O)[C@H](C)NC(=O)C/C=C\[C@H]1C	.	1.9%[15.4 µM]	.	-1.8%[15.4 µM]	.	.
C[C@@H]1CC[C@H]2C(=O)O[C@H](CN=[N+]=[N-])CN2[C@@H]1c1ccc(Br)cc1	.	0.0%[15.4 µM]	.	-1.1%[15.4 µM]	.	.
CCOc1ccccc1NC(=O)CC1Nc2cc(C)c(C)cc2NC1=O (stereo not drawn)	-1.5%	0.7%	0.8%	2.1%	3.98µM*	i
O=C(c1ccncc1)N1CCC2(CCCN(Cc3nccs3)C2)CC1	-1.8%	1.0%	-7.3%	0.7%	-1.3%	i
COc1ccc2[nH]c3c(c2c1)CN(C)CC3	-27.6%	-1.1%	-3.3%	-1.9%	25.1µM*	i
Cc1cnc(CNc2cc(-c3ccc(N(C)C)cc3)ncn2)cn1	-4.3%	0.8%	-5.4%	-0.5%	-12.6%	i
C=C(C)COc1ccc(-c2nc(N)ncc2-c2ccc(OC)cc2)c(O)c1	-25.0%	-1.3%	-7.6%	2.7%	12.6µM*	i
C[C@@H](CN1CCC(Cc2ccccc2)CC1)[C@H](O)c1ccc(O)cc1	-1.7%	1.3%	12.9%	-2.4%	6.9%	i
Cc1ccc(-c2nc3ncccn3c2NC2CCCC2)o1	-12.1%	0.4%	0.4%	-3.0%	12.6µM*	i
COC(=O)c1ccc(C(NC(=O)OCc2ccccc2)/C(C)=C/[C@@H](C)C(=O)N2CCN(C)CC2)cc1 (stereo partly drawn)	-2.5%	-0.7%	1.8%	-0.6%	-12.4%	i
Cc1nc2c(c(=O)n1CCC1=CCCCC1)c1nc3ccccc3nc1n2/N=C/c1ccco1	-4.3%	0.1%	-6.8%	1.5%	2µM*	i
CSc1nc(N)c2ncn([C@H]3O[C@H](COP(=O)(O)OP(=O)(O)OP(=O)(O)O)[C@@H](O)[C@@H]3O)c2n1	-3.3%	-0.5%	-3.4%	-5.3%	?	79.4µM*
O=C(Nc1ccc(N2CCOCC2)cc1)c1ccc2nc(-c3ccco3)c(-c3ccco3)nc2c1	-4.6%	-0.1%	-3.2%	-0.2%	7.94µM*	i
CN1CCN(C(c2cccnc2)c2ccc3cccnc3c2O)CC1 (stereo not drawn)	3.16µM*	0.7%	-9.7%	0.2%	-0.8%	i
O=C(Nc1ccc(N2CCCC2)cc1)c1ccc(Br)o1	?	0.4%	-15.5%[11.4 µM]	-1.0%	3.16µM*	i
CC(=O)[C@H]1CC[C@H]2[C@@H]3C=CC4=CC(=O)CC[C@@]4(C)[C@H]3CC[C@]12C	-5.2%[26 µM]	0.2%[34.4 µM]	-3.5%[25.6 µM]	-0.5%[34.4 µM]	-8.1%[25.6 µM]	i
O=S(=O)(Nc1ccc(N2CCOCC2)cc1)c1cccs1	-16.9%	0.4%	10.7%	-0.8%	15.8µM*	i
CO/N=C1\CN(c2nc3c(cc2F)c(=O)c(C(=O)O)cn3C2CC2)CC1CN (stereo not drawn)	.	2.8%	.	0.8%[3.08 µM]	.	.
CO[C@@H]1COC(=O)[C@H]2CCCN2C(=O)[C@@H](C)COC(=O)CCC[C@H]1C	.	2.0%[15.4 µM]	.	-0.3%[15.4 µM]	.	.
SMILES	Hsp90 Hop PPI	BRCT inh red	Pol III holo inh	BRCT inh green	Tau filament bind	TsaE inh
N[C@@H](C(=O)O)[C@H](O)C(=O)O	-0.1%	.	-6.1%	.	-5.1%	i
CC(C)OC(=O)c1c(NC(=O)c2cccs2)sc2c1CCCC2	25.1µM*	-0.5%	-1.2%	1.4%	60.4%	i
CCCNC(=O)c1cc(-c2ccco2)on1	-5.6%	1.2%	1.7%	-1.5%	1.6%	i
COc1ccc(C(=O)O)cc1NS(=O)(=O)c1cccc2nsnc12	-1.5%	0.0%	-1.8%	0.3%	1.0%	i
CCOc1ccc(C(=O)Nc2ccc(N3CCN(C)CC3)cc2)cc1Br	-7.4%	-1.2%	-4.4%	-0.2%	10µM*	i
Cc1ccc(-c2nc3ncccn3c2Nc2ccc3c(c2)OCO3)o1	-14.9%	-2.8%	8.4%	-6.1%	12.6µM*	i
C=CCOc1ccccc1/C=c1\sc2nc(=O)c(C)nn2c1=O	-5.5%	-3.4%	0.6%	1.1%	25.1µM*	i
O=C(Nc1ccc(-n2nncc2-c2ccco2)cc1)c1cccc(F)c1	-9.4%	-0.1%	1.0%	-2.1%	?	i
CCOc1ccc2[nH]c(C)cc(=O)c2c1	-0.8%[2.3 µM]	1.5%	1.3%	-1.1%	-20.2%	i
CN(C)c1ccc(NC(=O)CN2CCC(C(=O)c3ccc(F)cc3)CC2)cc1	-15.6%	-1.3%	-0.7%	-0.1%	15.8µM*	i
CCOc1ccc(C(=O)Nc2ccc(N3CCCC3)cc2)cc1	?	0.1%	-7.6%	-1.7%	10µM*	i
O=C(O)C1(O)CC(O)C(O)C(O)C1 (stereo not drawn)	.	-0.6%	.	1.6%	.	.
COc1ccc(O[C@H]2C=C[C@@H](c3ccccc3)O[C@H]2CO/N=C\C[C@@H]2C=C[C@H](OC(C)=O)[C@H](COC(C)=O)O2)cc1	.	0.5%[15.4 µM]	.	-0.6%[15.4 µM]	.	.
CC(C)(C)c1cc(CN2CCCC(O)C2)c(O)c(C(C)(C)C)c1 (stereo not drawn)	-9.2%[11 µM]	-1.2%	-5.6%[11.4 µM]	-3.7%	5.01µM*	i
O=C1C2C3C=CC(C3)C2C(=O)N1c1ccncc1 (stereo not drawn)	-2.2%	-1.2%	0.6%	-2.8%	-8.1%	i
O=C(N[C@@]1(C(=O)O)C[C@@H]1c1ccccc1)c1ccccc1	11.9%[11 µM]	-0.2%[15.4 µM]	-10.4%[11.4 µM]	-1.9%[15.4 µM]	-1.6%[11.4 µM]	i
COc1ccc(-c2cnc(N)nc2-c2ccc(OC)cc2O)cc1	-15.3%	0.1%	-4.1%	-1.9%	?	i
CC(C)CN(C)c1nc(N)c(C(=O)N=C(N)N)nc1Cl	-11.2%	0.5%	-2.1%	-0.9%	-14.3%	i
Nc1c(C(=O)Nc2ccccc2)sc2nc(-c3ccco3)ccc12	13.0%	0.0%	-6.9%	4.5%	2µM*	i
O=C(O)[C@@H]1[C@@H]2O[C@H]([C@@H](Br)[C@H]2Br)[C@H]1C(=O)O	-2.6%[11 µM]	-2.0%[15.4 µM]	-10.4%[11.4 µM]	0.1%[15.4 µM]	11.4%[11.4 µM]	i
